This is one part of a sample in which hits are shown more often than they occur.
Pin1 inh: blocks the human prolyl isomerase Pin1; Q13526; Pin1 FP peptide displacement, HiFluor488, 10 min; Potency, µM (top dose mostly 115 µM), without a hit: at the top dose activity, negative = inhibition, most hits filed as inhibitors; 390,000 tested, 0.009% active; active = well fitted inhibition curve with a large enough effect in the polarisation, with a control signal flat, not every such curve was filed as active; inconclusive = small, poorly fitted or top-dose-only effect, or effect the other way, or a change in a side signal; inactive = no such curve, though single readings can be large or run the other way; the % refers to the polarisation; note: potency is the fitted concentration of half-maximal effect
Target sequence (Q13526 whole entry, looked up): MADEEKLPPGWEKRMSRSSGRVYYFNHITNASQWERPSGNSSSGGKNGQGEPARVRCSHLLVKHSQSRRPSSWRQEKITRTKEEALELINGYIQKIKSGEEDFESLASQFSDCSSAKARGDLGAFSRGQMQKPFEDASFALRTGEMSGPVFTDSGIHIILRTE
PI4K2A inh: blocks human PI4K2A kinase activity. 420,000 tested, 0.13% active. Q9BTU6. AID 1346378. activity change, negative = inhibition, % at 76.9 µM. purified PI4K2A, ADP-Glo luminescence, 1 h; hits give low values; in the data active = activity change below about -50%; inconclusive = mostly about -30% to -49%;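 note: -100% = wells without enzyme as full effect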
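PI4K2A activity was measured by ADP-Glo luminescence: enzyme (4 ug/mL stock) and phosphatidylinositol (1.2 mM stock) in Tris pH 7.5/MgCl2/EGTA/Triton X-100 buffer were reacted with ATP (300 microM stock) for one hour at ambient temperature.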
Tb PFK inh: blocks T. brucei phosphofructokinase; O15648; T. brucei PFK, ADP-Glo luminescence; Potency, µM (series often up to 57.5 µM), without a hit: at the top dose activity, negative = inhibition, most hits filed as inhibitors; 330,000 tested, 0.17% active;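 note: potency is the fitted concentration of half-maximal effect; 0% = uninhibited 1x PFK enzyme wells and -100% = no-enzyme wells; nearly all actives have a fitted effect of over 60% in size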
Target sequence (O15648 whole entry, looked up): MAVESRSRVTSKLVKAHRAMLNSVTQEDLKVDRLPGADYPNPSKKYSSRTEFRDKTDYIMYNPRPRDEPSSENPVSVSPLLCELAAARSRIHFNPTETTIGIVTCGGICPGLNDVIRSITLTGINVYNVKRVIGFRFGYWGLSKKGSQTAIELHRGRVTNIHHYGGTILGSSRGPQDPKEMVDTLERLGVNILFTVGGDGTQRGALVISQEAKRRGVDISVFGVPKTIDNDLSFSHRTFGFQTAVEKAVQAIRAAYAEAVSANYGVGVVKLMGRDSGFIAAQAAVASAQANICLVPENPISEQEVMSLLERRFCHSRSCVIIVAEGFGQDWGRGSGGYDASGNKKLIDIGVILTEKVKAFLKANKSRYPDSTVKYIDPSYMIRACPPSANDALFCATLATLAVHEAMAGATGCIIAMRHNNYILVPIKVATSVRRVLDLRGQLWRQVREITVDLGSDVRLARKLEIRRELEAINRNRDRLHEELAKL
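ADP-Glo luminescence quantified ADP after 45 min at room temperature, with 1.25 nM T. brucei PFK, 0.1 mM ATP and 0.5 mM fructose-6-phosphate in pH 8.0 TEA buffer. qHTS titrations up to 57 µM; curves classified by quality.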
PGK inhibitor: inhibitors of T. brucei phosphoglycerate kinase; PGK/GAPDH coupled, Kinase-Glo luminescence, 60 min; Potency, µM (highest dose often 57.5 µM), for the others: at the highest dose activity change, negative = inhibition, most hits filed as inhibitors; 380,000 tested, 0.043% active; AID 602233; note: potency is the fitted concentration of half-maximal effect; nearly all actives have a fitted effect of over 60% in size
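Luminescent ATP detection (Kinase-Glo Plus) follows a 60-minute room-temperature incubation, with wells lacking PGK as controls. Buffer: 100 mM TEA (pH 7.6), 5 mM MgCl2, 0.01% Tween-20. Coupling enzyme GAPDH (100 nM final) supplies unstable 1,3-BPG in-well.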
PI5P4K alpha inh: PI5P4K alpha (human) kinase inhibition; max response, %; PI5P4Kalpha enzyme, ADP-Glo luminescence, 60 min; hits give low values; 330,000 tested, 1.2% active; AID 652105; active = max response of -50% or lower; inconclusive = between -30% and -50%; inactive = -30% or higher; note: value at the top dose of about 77 µM
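ADP-Glo luminescence end-point after a 60 min room-temperature kinase reaction. PI5P4Kalpha and substrate in HEPES pH 7.4 buffer with EGTA, 0.1% CHAPS and 5% DMSO; ATP at 5 microM final.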
Numbers without * were called inactive; i = inactive; ? = inconclusive; · = not tested or not shown; ! = not active in a repeat. Unless noted, calls come from the whole dose curve; as a rule, active = well fitted curve in the direction sought with a large enough effect; inconclusive = small, poorly fitted or top-dose-only effect, or another doubt; inactive = no such curve, though single readings can be large; an effect the other way counts as inactive or inconclusive. Unless noted, % is set by controls: 0 for no effect and ±100 for the full control effect.

SMILES | Pin1 inh | PI4K2A inh | Tb PFK inh | PGK inhibitor | PI5P4K alpha inh
Cc1cc2c(s1)c1cnn(Cc3ccc(C(F)(F)F)cc3)c(=O)c1n2C | -9.7% | · | · | · | ·
Oc1cc(O)cc(/C=C/c2ccc(O)c(O)c2)c1 | -4.4% | -52.9* | 8.49µM* | ? | -52.7*
Cc1ccc(-c2nc3ccccc3s2)cc1NC(=S)NC(=O)/C=C/c1ccco1 | 25.9% | -1.1 | 1.7% | -4.7% | -25.3
COC(=O)C(C)Sc1n[nH]c(=S)s1 (stereo not drawn) | -7.4% | 12.4 | -2.3% | -2.6% | -71.7*
O=S(=O)(c1ccc2c(c1)OCCO2)N1CCN(S(=O)(=O)c2cccc(Cl)c2F)CC1 | 20.4% | · | · | · | ·
O=C1CCN(CCc2ccccc2)CCN1[C@H](CSc1ccccc1)c1ccccc1 | 3.6% | -63.2* | 1.4% | -8.4% | -2.4
O=c1cc(-c2ccc(O)cc2)oc2c(O)c(O)c(O)c(O)c12 | ? | -21.5 | -19.7% | 4.47µM* | -15.2
COCCCN1C(=O)[C@H](CC(=O)N2CCN(C(=O)C3CC3)CC2)[C@]2(C(=O)OC)CCCCC=C12 | · | 2.1 | · | · | ·
COc1ccc(NC(=S)Nc2ccc(N)c([N+](=O)[O-])c2)cc1 | 5.3% | -52.7* | -3.9% | -3.9% | -20.0
N#CC1=C(N)SC(N)=C(C#N)C1CCc1ccccc1 | ? | -5.0 | -9.3% | 0.0% | -83.9*
O=C(OCc1cn(Cc2ccc(F)cc2)nn1)N1CCOCC1 | · | -1.4 | · | · | ·
COC(=O)C1CN(C2CCCC2)CCS(=O)(=O)N1Cc1ccc(Cl)cc1 (stereo not drawn) | · | 1.9 | · | · | ·
CC(C)CC1C(C#N)=C(N)Oc2n[nH]c(-c3ccccc3)c21 (stereo not drawn) | 0.6% | 2.4 | -5.6% | 8.8% | -56.9*
O=C(Nc1ccc(F)cc1Cl)C1CCCN1S(=O)(=O)c1cccc2cccnc12 (stereo not drawn) | · | -3.1 | · | · | ·
CCCn1c(NC(=O)c2ccccc2)nc(Cc2ccccc2)c1Cc1ccccc1 | · | 1.0 | · | · | ·
COc1ccc(/C=C/c2nc3ccccc3n2C)cc1 | -3.7% | -88.0* | ? | ? | -62.5*
CCCCSc1n[nH]c(=S)c2nc[nH]c12 | -1.7% | -4.9 | · | -7.0% | -62.6*
O=C(O)Cn1cnnn1 | · | 1.0 | · | · | ·
C[C@@H]1CN([C@H](C)CO)C(=O)c2cc(NC(=O)Nc3ccccc3)ccc2O[C@@H](C)CCCCO[C@H]1CN(C)S(=O)(=O)c1ccc(F)cc1 | · | 3.1 | · | · | ·
COc1ccccc1-c1noc(-c2ccncc2)n1 | -0.3% | -8.0 | 5.3% | -5.0% | 7.7
COc1ccc(OCc2cc(C3Nc4ccccc4C(=O)N3Cc3ccccc3)ccc2OC)cc1 (stereo not drawn) | 6.6% | · | · | · | ·
CC1=C(C(=O)OCc2ccccc2)C(c2ccc3ccccc3c2)NC(=O)N1CCCC(=O)O (stereo not drawn) | 0.6% | 0.6 | -0.8% | -9.8% | -101.3*
C=CCn1c(COc2ccc(C)cc2)nnc1SCc1ccc([N+](=O)[O-])cc1 | · | -2.4 | · | · | ·
COc1cc(/C=C2\SC(=Nc3ccc(Cl)c(C(=O)O)c3)NC2=O)c(Br)c(Br)c1O | ? | -2.5 | 0.7% | -10.1% | -106.2*
S=c1[nH]nc(-c2ccc(Cl)cc2)n1-c1ccc(Cl)cc1 | -2.8% | -1.1 | 1.8% | -3.0% | -0.5
SMILES | Pin1 inh | PI4K2A inh | Tb PFK inh | PGK inhibitor | PI5P4K alpha inh
CCOC(=O)c1ccc(NC(=O)Cn2ncc(Cl)c(Cl)c2=O)cc1 | ? | -15.5 | -5.6% | i | -72.0*
S=C1SCN(Cc2ccccc2)CN1Cc1ccco1 | · | -21.6 | · | -9.7% | -75.4*
CCCCn1c(NC(=O)c2ccccc2)c(C#N)c2nc3ccccc3nc21 | ? | -2.3 | 0.0% | · | ·
COC(=O)c1ccc(N)cc1O | 1.6% | -2.2 | 0.2% | -7.9% | 2.9
Cc1ccccc1OCc1nnc(SCC(=O)O)n1-c1ccccc1 | -3.5% | 0.9 | 1.8% | 5.5% | ?
C/C(=N\NC(=O)CSc1nnc(-c2ccccc2)n1-c1ccc(C)cc1)c1ccc(-c2ccccc2)cc1 | · | -2.3 | · | · | ·
CC(=O)Nc1ccc(OCc2cccc(C3Nc4ccccc4C(=O)N3Cc3ccco3)c2)cc1 (stereo not drawn) | 22.6% | · | · | · | ·
O=C1NN(c2ccccc2)C(=O)/C1=C\c1cccn1-c1ccc(Cl)c([N+](=O)[O-])c1 | ? | -12.0 | -4.6% | -4.5% | -62.6*
O=C(/C=C/c1ccco1)NC(=S)Nc1ccccc1 | -3.9% | 4.0 | -4.7% | -2.7% | -26.8
CCCCCCSc1nnc2[nH]c(=O)cc(N)n12 | 4.3% | 1.9 | 1.8% | -1.8% | -13.4
N#CNc1nc(O)cc(=O)[nH]1 | 2.8% | -6.1 | 12.9% | 28.2µM* | -77.9*
CC1=NN(c2ccc(Cl)cc2)C(=O)C1 | 5.5% | ? | -6.9% | i | -1.3
C[N+](C)(C)CC(O)CC(=O)[O-] (stereo not drawn) | · | -2.5 | · | · | ·
O=C(O)c1ccc(-c2noc(-c3ccccc3F)n2)cc1 | 1.3% | -68.5* | · | -21.0% | ·
N#Cc1ccc(NS(=O)(=O)c2ccc3c(c2)CCC(=O)N3)cc1 | 2.0% | · | · | · | ·
NC(=O)NS(=O)(=O)c1ccc(Cl)cc1 | · | 2.1 | · | · | ·
O=C(O)c1cccc(C(=O)Cc2ccccc2)c1 | -1.0% | -70.8* | -4.9% | -19.7% | -5.1
O=C1CCCC2=C1C(c1ccc(Br)cc1)c1c([nH]c(=S)[nH]c1=O)N2 (stereo not drawn) | -10.6% | -7.5 | -13.0% | 0.9% | -74.8*
O=C(N1Cc2ccc(Nc3nn4c(=O)c5ccccc5nc4s3)cc2C1)C(F)(F)F | 7.0% | · | · | · | ·
C[C@@H](NC(=O)C[C@H]1CC[C@H]2[C@@H](COc3ccc(NC(=O)Nc4ccccc4)cc3C(=O)N2C)O1)c1ccccc1 | · | -8.1 | · | · | ·
COc1ccc(C2CC(=O)N3CN(C4CCCCC4)CSC3=C2C#N)c(OC)c1 (stereo not drawn) | -3.7% | -14.7 | · | -0.3% | ·
O=S(=O)(O)c1cc(O)c2c(O)c(N=Nc3cc(Cl)ccc3O)c(S(=O)(=O)O)cc2c1 | ? | -52.6* | ? | ? | -76.1*
COCCCN1C(=O)[C@H](CC(=O)NCc2cccc3ccccc23)[C@]2(C(=O)OC)CCCCC=C12 | · | 3.6 | · | · | ·
COCCCn1c(=NC(=O)c2ccccc2)c(C#N)cc2c(=O)n3cccc(C)c3nc21 | -9.0% | 1.6 | 3.3% | -4.5% | -6.8
CCOC(=O)c1ccc(NC(=O)CSc2nc3sc(C(=O)O)c(C)c3c(=O)[nH]2)cc1 | 4.7% | 1.5 | 18.6% | -3.1% | -80.7*
CC(=O)c1ccc(NC(=O)c2ccc3nc(-c4ccco4)c(-c4ccco4)nc3c2)cc1 | 19µM* | -56.2* | -21.5% | ? | -109.8*
O=Cc1ccc(-c2cccs2)s1 | 2.3% | 1.0 | · | -8.7% | -2.9
O=c1c2c([nH]c3ccccc13)CCCC2 | -4.0% | 3.5 | -6.8% | 3.6% | 0.0
